Compounds without any hit were thinned out: in the full panel of roughly 83,000, 20% have a hit.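 96-well plates, one dose, 48 hours. Percent growth reported; active if below 10.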 Calls of active or inactive are those of the source.
Columns and labels:
Test in all cases: NCI-60 one-dose screen, 48 h (100 = growth as untreated, 0 = no growth, -100 = all killed)
Settings in all cases: 10 µM unless noted
HCT-15 colon = tested on: HCT-15 colon
HT29 colon = tested on: HT29 colon
SNB-75 CNS = tested on: SNB-75 CNS
SNB-19 CNS = tested on: SNB-19 CNS
U251 CNS = tested on: U251 CNS
PC-3 prostate = tested on: PC-3 prostate
SK-MEL-5 melanoma = tested on: SK-MEL-5 melanoma
UACC-62 melanoma = tested on: UACC-62 melanoma
LOX IMVI melanoma = tested on: LOX IMVI melanoma
SK-MEL-28 melanoma = tested on: SK-MEL-28 melanoma
SK-MEL-2 melanoma = tested on: SK-MEL-2 melanoma
EKVX NSCLC = tested on: EKVX NSCLC
SN12C renal = tested on: SN12C renal
UO-31 renal = tested on: UO-31 renal
TK-10 renal = tested on: TK-10 renal
ACHN renal = tested on: ACHN renal
CAKI-1 renal = tested on: CAKI-1 renal
A498 renal = tested on: A498 renal
CCRF-CEM leukemia = tested on: CCRF-CEM leukemia
MOLT-4 leukemia = tested on: MOLT-4 leukemia

Measured: growth

COc1cc2nc(Cl)nc(Nc3cccc(C4=Nc5c(N)nc(N)nc5NC(c5ccc(F)cc5)C4)c3)c2cc1OC (stereo not drawn)
active: HCT-15 colon 0.163% | HT29 colon 9.87% | U251 CNS -22% | LOX IMVI melanoma -53.6% | CCRF-CEM leukemia 5.4%
inactive: SNB-75 CNS 85.9% | SNB-19 CNS 31.7% | PC-3 prostate 59.9% | SK-MEL-5 melanoma 67.1% | UACC-62 melanoma 93% | SK-MEL-28 melanoma 94.6% | SK-MEL-2 melanoma 86% | EKVX NSCLC 89.6% | SN12C renal 81.9% | UO-31 renal 91.8% | TK-10 renal 112% | ACHN renal 97.3% | CAKI-1 renal 88.8% | A498 renal 77.9%

COc1ccc(C(=O)Nc2ncc(Cc3ccccc3Cl)s2)cc1
inactive: SNB-75 CNS 28.8% | SNB-19 CNS 23.7% | U251 CNS 14.6% | PC-3 prostate 29.7% | UACC-62 melanoma 35.7% | SK-MEL-28 melanoma 64% | EKVX NSCLC 41.7% | SN12C renal 32.7% | UO-31 renal 38.1% | TK-10 renal 64.3% | ACHN renal 32.5% | CAKI-1 renal 36.4% | CCRF-CEM leukemia 18.7% | MOLT-4 leukemia 13.8%
active: HCT-15 colon 9.87% | HT29 colon -16.6% | SK-MEL-5 melanoma 2.6% | LOX IMVI melanoma 1.15% | SK-MEL-2 melanoma -1.02% | A498 renal -8.09%

CC(C)(C)c1ccc(CC(=O)Nc2sc3c(c2C(N)=O)CCC(=O)C3)cc1
active: HCT-15 colon -19.5% | HT29 colon 3.3% | SK-MEL-5 melanoma -76% | UACC-62 melanoma -32.8% | LOX IMVI melanoma -3.55% | SK-MEL-28 melanoma 5.18% | SK-MEL-2 melanoma -5.02% | SN12C renal 6.98% | UO-31 renal -87.5% | ACHN renal -90.8% | CAKI-1 renal -56.2%
inactive: SNB-75 CNS 23% | SNB-19 CNS 22.8% | U251 CNS 14.9% | PC-3 prostate 13.1% | EKVX NSCLC 10.8% | TK-10 renal 16.6% | A498 renal 47.7% | CCRF-CEM leukemia 10.8%

CCc1ccc(SC2c3ccc(N(CC)CC)cc3Oc3nc(N)c(C#N)c(N)c32)cc1 (stereo not drawn)
inactive: SNB-75 CNS 12.7%
active: HCT-15 colon -88% | HT29 colon -54.6% | SNB-19 CNS -95.1% | U251 CNS -71.3% | PC-3 prostate -74% | SK-MEL-5 melanoma -97% | UACC-62 melanoma -32.7% | LOX IMVI melanoma -86.6% | SK-MEL-28 melanoma -18.7% | SK-MEL-2 melanoma -48.2% | EKVX NSCLC -54.8% | SN12C renal -32.9% | UO-31 renal -98.8% | TK-10 renal -18% | ACHN renal -53.7% | CAKI-1 renal -46.7% | A498 renal -8.49% | CCRF-CEM leukemia -23.7% | MOLT-4 leukemia -8.26%

c1ccc(C(c2nc3ncncc3[nH]2)N2CSc3nc4ccccc4n3C2)cc1 (stereo not drawn)
inactive: HCT-15 colon 101% | HT29 colon 107% | SNB-75 CNS 91% | SNB-19 CNS 100% | U251 CNS 107% | PC-3 prostate 95.6% | SK-MEL-5 melanoma 106% | UACC-62 melanoma 93.1% | LOX IMVI melanoma 102% | SK-MEL-28 melanoma 104% | SK-MEL-2 melanoma 103% | EKVX NSCLC 97.5% | SN12C renal 98.8% | UO-31 renal 82.7% | TK-10 renal 115% | ACHN renal 94.7% | CAKI-1 renal 89.5% | A498 renal 102% | CCRF-CEM leukemia 108% | MOLT-4 leukemia 104%

CC(C)(C)c1ccc(C(=O)Nc2nc3ccc(O)cc3s2)cc1
active: HCT-15 colon -5.95% | HT29 colon 2.02%
inactive: SNB-75 CNS 96.2% | SNB-19 CNS 63.5% | U251 CNS 59.1% | PC-3 prostate 50.1% | SK-MEL-5 melanoma 37.5% | UACC-62 melanoma 45.1% | LOX IMVI melanoma 10.4% | SK-MEL-28 melanoma 47.1% | SK-MEL-2 melanoma 71.4% | EKVX NSCLC 47.5% | SN12C renal 53.5% | UO-31 renal 25.5% | TK-10 renal 74.9% | ACHN renal 39% | CAKI-1 renal 15.1% | A498 renal 48.7% | CCRF-CEM leukemia 41.9% | MOLT-4 leukemia 33%

O=C(Nc1nc2ccc([N+](=O)[O-])cc2s1)Nc1ccccc1Br
inactive: HCT-15 colon 24.3% | HT29 colon 44.9% | SNB-75 CNS 77.3% | SNB-19 CNS 20.5% | U251 CNS 10.6% | UACC-62 melanoma 32.3% | LOX IMVI melanoma 44.8% | SK-MEL-28 melanoma 48.8% | SK-MEL-2 melanoma 48.1% | EKVX NSCLC 35.3% | SN12C renal 23.4% | UO-31 renal 43.4% | TK-10 renal 81.1% | ACHN renal 47.3% | CAKI-1 renal 64.1% | A498 renal 21.4% | CCRF-CEM leukemia 37.6% | MOLT-4 leukemia 27.1%
active: PC-3 prostate 3.13% | SK-MEL-5 melanoma -3.21%

O=C(CCn1cc[n+](CC(=O)c2ccc(-c3ccccc3)cc2)c1)Nc1cccc2cccnc12
inactive: HCT-15 colon 96.5% | HT29 colon 70.7% | SNB-75 CNS 45.4% | SNB-19 CNS 61.4% | U251 CNS 61.2% | PC-3 prostate 55.9% | SK-MEL-5 melanoma 81.1% | UACC-62 melanoma 58.8% | LOX IMVI melanoma 82.5% | SK-MEL-28 melanoma 67.3% | SK-MEL-2 melanoma 90.1% | EKVX NSCLC 81.9% | SN12C renal 77.4% | UO-31 renal 88.1% | TK-10 renal 117% | ACHN renal 104% | CAKI-1 renal 104% | A498 renal 98.8% | CCRF-CEM leukemia 78.4% | MOLT-4 leukemia 84.3%

COc1cc(-c2nc3sccn3c2-c2ccnc(S(C)(=O)=O)n2)ccc1F
inactive: HCT-15 colon 77.9% | HT29 colon 116% | SNB-75 CNS 76.1% | SNB-19 CNS 92% | U251 CNS 99.1% | PC-3 prostate 105% | SK-MEL-5 melanoma 96.5% | UACC-62 melanoma 81.3% | LOX IMVI melanoma 102% | SK-MEL-28 melanoma 97.7% | SK-MEL-2 melanoma 96% | EKVX NSCLC 87.3% | SN12C renal 88.7% | UO-31 renal 85.2% | TK-10 renal 120% | ACHN renal 90.4% | CAKI-1 renal 85.2% | A498 renal 95.1% | CCRF-CEM leukemia 92.1% | MOLT-4 leukemia 83.5%

c1ccc(C(c2nc3ncncc3[nH]2)N2CSc3nc4ncncc4n3C2)cc1 (stereo not drawn)
inactive: HCT-15 colon 80.4% | HT29 colon 42.7% | SNB-75 CNS 45% | SNB-19 CNS 96.9% | U251 CNS 92.1% | PC-3 prostate 78.2% | SK-MEL-5 melanoma 85.1% | UACC-62 melanoma 27.5% | LOX IMVI melanoma 13.2% | SK-MEL-28 melanoma 98.4% | SK-MEL-2 melanoma 70.5% | EKVX NSCLC 94.4% | SN12C renal 87.5% | UO-31 renal 70.9% | TK-10 renal 48.9% | ACHN renal 81.9% | CAKI-1 renal 41% | A498 renal 96.5% | CCRF-CEM leukemia 32.1% | MOLT-4 leukemia 23.8%

O=C(CCC(=O)N1CCOCC1)OCCCCCCSc1ccc([N+](=O)[O-])c2nonc12
inactive: SNB-75 CNS 36.4% | SNB-19 CNS 25.1% | SK-MEL-5 melanoma 27.9% | TK-10 renal 13.4% | A498 renal 12.8%
active: HCT-15 colon -67.4% | HT29 colon -34.2% | U251 CNS -29.8% | PC-3 prostate 2.96% | UACC-62 melanoma -64.6% | LOX IMVI melanoma -82.2% | SK-MEL-28 melanoma -36.9% | SK-MEL-2 melanoma -40.6% | EKVX NSCLC 1.52% | SN12C renal -74.7% | UO-31 renal -84.2% | ACHN renal -97.7% | CAKI-1 renal -31.2% | CCRF-CEM leukemia -5.49% | MOLT-4 leukemia -2.71%

CC1(C)CC[C@]2(C(=O)N3CCOCC3)CC[C@]3(C)C(=CC[C@@H]4[C@@]5(C)C/C(=C/c6ccccn6)C(=O)C(C)(C)[C@@H]5CC[C@]43C)[C@@H]2C1
active: A498 renal -3.14%
inactive: HCT-15 colon 52.1% | HT29 colon 56.3% | SNB-75 CNS 34.1% | SNB-19 CNS 88% | U251 CNS 80.7% | PC-3 prostate 20.9% | SK-MEL-5 melanoma 69.3% | UACC-62 melanoma 64.8% | LOX IMVI melanoma 55.9% | SK-MEL-28 melanoma 86.1% | SK-MEL-2 melanoma 82.9% | EKVX NSCLC 56.1% | SN12C renal 67.7% | UO-31 renal 42% | TK-10 renal 70.2% | ACHN renal 76.9% | CAKI-1 renal 28.9% | CCRF-CEM leukemia 44.5% | MOLT-4 leukemia 25%

NS(=O)(=O)c1ccc(-n2cc(CN3CCNCC3)nn2)cc1
inactive: HCT-15 colon 104% | HT29 colon 109% | SNB-75 CNS 92.1% | SNB-19 CNS 102% | U251 CNS 105% | PC-3 prostate 102% | SK-MEL-5 melanoma 100% | UACC-62 melanoma 99% | LOX IMVI melanoma 107% | SK-MEL-28 melanoma 111% | SK-MEL-2 melanoma 110% | EKVX NSCLC 104% | SN12C renal 110% | UO-31 renal 92.9% | TK-10 renal 100% | ACHN renal 109% | CAKI-1 renal 95.9% | A498 renal 107% | CCRF-CEM leukemia 109% | MOLT-4 leukemia 103%

COc1c(N2CC3CCCNC3C2)c(F)cc2c(=O)c(C(=O)N/N=C/c3ccc(F)cc3)cn(C3CC3)c12 (stereo not drawn)
inactive: HCT-15 colon 45.9% | HT29 colon 45.9% | SNB-75 CNS 83.6% | SNB-19 CNS 99.5% | U251 CNS 81.4% | PC-3 prostate 76.4% | SK-MEL-5 melanoma 82.7% | UACC-62 melanoma 80.2% | LOX IMVI melanoma 46.1% | SK-MEL-28 melanoma 81% | SK-MEL-2 melanoma 100% | EKVX NSCLC 90% | SN12C renal 88.4% | UO-31 renal 80.7% | TK-10 renal 101% | ACHN renal 104% | CAKI-1 renal 87.7% | A498 renal 59.9% | CCRF-CEM leukemia 63.8% | MOLT-4 leukemia 63.1%

N/C(=N\C(N)=N\c1nc2ccccc2s1)c1ccc(C(F)(F)F)cc1
inactive: HCT-15 colon 28.8% | HT29 colon 105% | SNB-75 CNS 97.2% | SNB-19 CNS 90.3% | U251 CNS 41.9% | SK-MEL-5 melanoma 89% | UACC-62 melanoma 97.8% | LOX IMVI melanoma 18.3% | SK-MEL-28 melanoma 94.8% | SK-MEL-2 melanoma 108% | EKVX NSCLC 54.8% | SN12C renal 36.5% | TK-10 renal 102% | ACHN renal 27.8% | CAKI-1 renal 80.2% | A498 renal 70.9% | CCRF-CEM leukemia 54.7% | MOLT-4 leukemia 68.6%
active: PC-3 prostate 8.57% | UO-31 renal -19.1%

CCO/C=N/C1=C(C#N)C(c2ccc(Cl)cc2)c2sc3c(CC)cccc3c2O1 (stereo not drawn)
inactive: HCT-15 colon 23.3% | HT29 colon 10.7% | SNB-19 CNS 24.1% | U251 CNS 20% | PC-3 prostate 16.5% | SK-MEL-5 melanoma 20.5% | UACC-62 melanoma 15.8% | LOX IMVI melanoma 29.9% | SK-MEL-28 melanoma 61.2% | SK-MEL-2 melanoma 38.8% | EKVX NSCLC 47.8% | SN12C renal 36.3% | UO-31 renal 39.5% | TK-10 renal 60.6% | ACHN renal 40.9% | CAKI-1 renal 40.6% | CCRF-CEM leukemia 16.1% | MOLT-4 leukemia 23.6%
active: SNB-75 CNS -5.34% | A498 renal 2.43%
